Screen size: about 5,500 compounds; about 2,000 (36%) were called active. Not shown: some 18% with an inconclusive outcome. Cut-off read from the data, not from the text of the source: active = normalized growth mostly below about 0.91 (no sharp cut-off); inconclusive = no clear call, values can overlap the other calls; inactive = mostly above about 0.92. The list shows a part of the results.
Test: chemical genetic growth profiling, strain panel (AID 1159580);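 note: tested at 20 µM; growth read once vehicle control cultures reached saturation at 30 °C; 1 = growth at the plate median or of vehicle wells; lower values mean less growth of the strain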
Details: growth OD

Measured: normalized growth

NCc1ccc(S(N)(=O)=O)cc1
inactive: S. cerevisiae deletion strains, locus YKL009W, strain mrt4, active compounds read low 0.974 | S. cerevisiae deletion strains, locus YKL068W, active compounds read low 0.987 | S. cerevisiae deletion strains, locus YKL085W, strain MDH1 (second series), active compounds read low 0.982 | S. cerevisiae deletion strains, locus YKL085W, strain MDH1, active compounds read low 0.982 | S. cerevisiae deletion strains, locus YKL160W, strain elf1, active compounds read low 1.06 | S. cerevisiae deletion strains, locus YKL190W, strain CNB1, active compounds read low 1.01 | S. cerevisiae deletion strains, locus YKR001C, strain vps1, active compounds read low 1.02 | S. cerevisiae deletion strains, locus YKR026C, strain gcn3, active compounds read low 1.01 | S. cerevisiae deletion strains, locus YKR091W, strain srl3, active compounds read low 1 | S. cerevisiae deletion strains, locus YLL001W, strain dnm1, active compounds read low 1.05 | S. cerevisiae deletion strains, locus YLL026W, active compounds read low 1 | S. cerevisiae deletion strains, locus YLL041C, strain sdh2, active compounds read low 0.996 | S. cerevisiae deletion strains, locus YLR027C, strain aat2, active compounds read low 1.01 | S. cerevisiae deletion strains, locus YLR039C, strain RIC1, active compounds read low 0.986 | S. cerevisiae deletion strains, locus YLR058C, strain SHM2, active compounds read low 0.984 | S. cerevisiae deletion strains, locus YLR102C, strain apc9, active compounds read low 0.988 | S. cerevisiae deletion strains, locus YLR113W, strain HOG1, active compounds read low 1.01 | S. cerevisiae deletion strains, locus YLR221C, strain rsa3, active compounds read low 1.05 | S. cerevisiae deletion strains, locus YLR258W, strain gsy2, active compounds read low 1.01 | S. cerevisiae deletion strains, locus YLR262C, strain YPT6 (second series), active compounds read low 1.04 | S. cerevisiae deletion strains, locus YLR262C, strain YPT6, active compounds read low 1.02 | S. cerevisiae deletion strains, locus YLR268W, strain sec22, active compounds read low 0.988 | S. cerevisiae deletion strains, locus YLR320W, strain mms22, active compounds read low 1.06 | S. cerevisiae deletion strains, locus YLR330W, strain CHS5, active compounds read low 0.989 | S. cerevisiae deletion strains, locus YLR342W, strain FKS1 (second series), active compounds read low 1 | S. cerevisiae deletion strains, locus YLR342W, strain FKS1, active compounds read low 1.01 | S. cerevisiae deletion strains, locus YLR357W, strain rsc2, active compounds read low 1.01 | S. cerevisiae deletion strains, locus YLR370C, strain arc18, active compounds read low 1.01 | S. cerevisiae deletion strains, locus YLR371W, strain rom2, active compounds read low 0.985 | S. cerevisiae deletion strains, locus YLR384C, strain iki3, active compounds read low 1.01 | S. cerevisiae deletion strains, locus YLR418C, strain cdc73, active compounds read low 0.954 | S. cerevisiae deletion strains, locus YML016C, strain PPZ1, active compounds read low 0.995 | S. cerevisiae deletion strains, locus YML032C, strain rad52, active compounds read low 0.99 | S. cerevisiae deletion strains, locus YML120C, strain ndi1, active compounds read low 1.04 | S. cerevisiae deletion strains, locus YML124C, strain tub3, active compounds read low 0.99 | S. cerevisiae deletion strains, locus YMR058W, strain fet3, active compounds read low 1.02 | S. cerevisiae deletion strains, locus YMR078C, strain ctf18, active compounds read low 0.978 | S. cerevisiae deletion strains, locus YMR125W, strain sto1, active compounds read low 1.04 | S. cerevisiae deletion strains, locus YMR129W, active compounds read low 1 | S. cerevisiae deletion strains, locus YMR205C, strain PFK2, active compounds read low 1.05 | S. cerevisiae deletion strains, locus YMR223W, strain ubp8, active compounds read low 0.962 | S. cerevisiae deletion strains, locus YMR231W, strain pep5, active compounds read low 0.993 | S. cerevisiae deletion strains, locus YMR263W, strain SAP30, active compounds read low 0.999 | S. cerevisiae deletion strains, locus YMR307W, strain GAS1, active compounds read low 1.01 | S. cerevisiae deletion strains, locus YNL067W, strain RPL9B, active compounds read low 1 | S. cerevisiae deletion strains, locus YNL071W, strain lat1, active compounds read low 1.01 | S. cerevisiae deletion strains, locus YNL153C, strain GIM3, active compounds read low 1.01 | S. cerevisiae deletion strains, locus YNL183C, strain NPR1, active compounds read low 0.956 | S. cerevisiae deletion strains, locus YNL209W, strain ssb2, active compounds read low 1 | S. cerevisiae deletion strains, locus YNL233W, strain BNI4, active compounds read low 0.99 | S. cerevisiae deletion strains, locus YNL248C, strain rpa49, active compounds read low 1.04 | S. cerevisiae deletion strains, locus YNL250W, strain rad50, active compounds read low 0.967 | S. cerevisiae deletion strains, locus YNL271C, strain bni1, active compounds read low 0.985 | S. cerevisiae deletion strains, locus YNL298W, strain CLA4, active compounds read low 0.991 | S. cerevisiae deletion strains, locus YNL307C, strain MCK1, active compounds read low 0.992 | S. cerevisiae deletion strains, locus YNL322C, strain KRE1 (second series), active compounds read low 1.02 | S. cerevisiae deletion strains, locus YNL322C, strain KRE1, active compounds read low 0.999 | S. cerevisiae deletion strains, locus YNR049C, strain mso1, active compounds read low 0.999 | S. cerevisiae deletion strains, locus YNR052C, strain pop2, active compounds read low 0.987 | S. cerevisiae deletion strains, locus YOL006C, strain TOP1, active compounds read low 0.97 | S. cerevisiae deletion strains, locus YOL012C, strain htz1 1.28 | S. cerevisiae deletion strains, locus YOL147C, strain pex11, active compounds read low 0.985 | S. cerevisiae deletion strains, locus YOR001W, strain rrp6, active compounds read low 0.972 | S. cerevisiae deletion strains, locus YOR061W, strain CKA2, active compounds read low 0.993 | S. cerevisiae deletion strains, locus YOR069W, strain VPS5, active compounds read low 0.99 | S. cerevisiae deletion strains, locus YOR070C, strain gyp1, active compounds read low 1.01 | S. cerevisiae deletion strains, locus YOR080W, strain dia2, active compounds read low 0.996 | S. cerevisiae deletion strains, locus YOR083W, strain WHI5, active compounds read low 1.06 | S. cerevisiae deletion strains, locus YOR106W, strain vam3, active compounds read low 1.06 | S. cerevisiae deletion strains, locus YOR136W, strain idh2, active compounds read low 0.992 | S. cerevisiae deletion strains, locus YOR144C, strain elg1, active compounds read low 0.987 | S. cerevisiae deletion strains, locus YOR184W, strain ser1, active compounds read low 1 | S. cerevisiae deletion strains, locus YOR231W, strain MKK1, active compounds read low 1.01 | S. cerevisiae deletion strains, locus YOR265W, strain rbl2, active compounds read low 1.02 | S. cerevisiae deletion strains, locus YOR270C, strain vph1, active compounds read low 1.06 | S. cerevisiae deletion strains, locus YOR290C, strain snf2, active compounds read low 1.02 | S. cerevisiae deletion strains, locus YOR316C, strain cot1, active compounds read low 0.993 | S. cerevisiae deletion strains, locus YPL051W, strain arl3, active compounds read low 1.03 | S. cerevisiae deletion strains, locus YPL055C, strain LGE1, active compounds read low 1.01 | S. cerevisiae deletion strains, locus YPL078C, strain atp4, active compounds read low 1.06 | S. cerevisiae deletion strains, locus YPL106C, strain sse1, active compounds read low 1.03 | S. cerevisiae deletion strains, locus YPL240C, strain hsp82, active compounds read low 1.01 | S. cerevisiae deletion strains, locus YPL241C, strain CIN2, active compounds read low 0.998 | S. cerevisiae deletion strains, locus YPL256C, strain CLN2, active compounds read low 1.01 | S. cerevisiae deletion strains, locus YPR119W, strain clb2, active compounds read low 0.993 | S. cerevisiae deletion strains, locus YPR141C, strain kar3, active compounds read low 0.976 | S. cerevisiae deletion strains, locus YPR163C, strain tif3, active compounds read low 0.995 | S. cerevisiae deletion strains, locus YPR167C, strain met16, active compounds read low 0.99 | S. cerevisiae deletion strains, strain wtn01, active compounds read low 0.987 | S. cerevisiae strains, strain wild type, active compounds read low 1.01

Source: PubChem BioAssay AID1159580 (chemical genetic matrix, 2015)
